PubChem BioAssay (EPA / NIEHS)
Values joined by “and” are separate entries in the source; they are usually repeats but may differ in a detail not shown here. Equal values may be shown once. Active and inactive are the calls of the source. Rule for the calls: active = hit-call score of the fitted dose curve at least 0.9, where 1 is the maximum; inactive = score below 0.9.

Assay: CCTE_Shafer_MEA_dev_burst_duration_mean: CCTE's Neural Network Formation Assay for Mean Burst Duration, Shafer Lab (AID 2284045);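 for AC50: curve fitted for loss meaning shorter burst duration than DMSO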
Protocol: CCTE_Shafer_MEA_dev assay is conducted using Axion Biosystems 48 well microelectrode array (MEA) plates and Maestro recording system. Each well of the MEA plate contains a grid of 16 microelectrodes embedded in the culture surface. Electrically active cells, such as neurons, can be cultured over the electrodes, and electrical activity in these cells can be recorded extracellularly. The spontaneous firing of neurons is captured from each electrode on a microsecond timescale providing both temporally and spatially precise data. […] The CCTE_Shafer_MEA_dev assay uses primary cultures of rat cortical neurons. Recordings are made on days post-plating 5, 7, 9 and 12. As these cultures mature over time, neural networks develop functional activity and form cohesive networks in which electrical activity can be highly coordinated. CCTE_Shafer_MEA_dev_burst_duration_mean is 1 of 19 assay components of the CCTE_Shafer_MEA_dev assay. It measures the average time interval from the first spike (action potential firing) to the last spike in a singe-electrode burst (temporally-clustered group of spikes) during a recording in a microelectrode array (MEA) using Axion Biosystems Maestro 768 channel amplifier with the AxIS adaptive spike detector. The mean burst duration is averaged across the actively bursting electrodes to report a well-mean value. To collapse across multiple recordings made on days post-plating 5, 7, 9 and 12, the trapezoidal area-under-the-curve of the component is calculated.Data from the assay component CCTE_Shafer_MEA_dev_burst_duration_mean was analyzed into 1 assay endpoint. This assay endpoint, CCTE_Shafer_MEA_dev_burst_duration_mean, was analyzed in the negative analysis fitting direction relative to DMSO as the negative control and baseline of activity. Using a type of functional reporter, gain or loss-of-signal activity can be used to understand electrical activity.
On the day prior to culture, each well was coated thoroughly with 150 uL of 0.05% polyethyleneimine (PEI, Sigma Cat P3143) in 50 mM HEPES (Sigma Cat H7523) at a pH of 8. The plate was incubated at 37C for one hour. PEI was rinsed out with 500 uL of sterile water three times. Plates were stored at 4C until the day of culture. This culture was plated at a seeding density of 1.5 x 10^5 cells/well on a 48-well MEA plate, prepared as described above. Cells were administered via a 25 uL media/laminin ([…]; Sigma Cat L2020-1MG) drop directly onto the microelectrode array, as adding the cells with the laminin results in better attachment than pre-coating with laminin. After 2 hours, an additional 475 uL of cortical media was added and the cells returned to the incubator. Exposure starts at day 0 of plating and is continued over twelve days of network development until the experiment is terminated. Cells are fed with fresh medium on DIV 5 and 9, following the recordings on those days. The entire volume of media in the well is exchanged and any vehicle or compound treatment is renewed. Complete details are found in OP-NHEERL/ISTD/SBB/TJS/2015-03-r0 (available on request, email shafer.tim@epa.gov). Measurement of the electrical activity is non-invasive, and recordings can be made from the same plate over multiple different days of the culture. In cortical neurons, this allows for the measurement of extracellular action potentials over the period during which networks form in the MEA plate.

SMILES | outcome | AC50
CN/C(=N\[N+](=O)[O-])NCc1cnc(Cl)s1 | inactive | 
CCN(CC)c1nc(C)cc(OP(=S)(OC)OC)n1 | inactive | 
CC1(C)C(C(=O)OC(C#N)c2cccc(Oc3ccccc3)c2)C1(C)C (centres undefined) | inactive | 
O=C(Nc1ccccc1-c1ccc(Cl)cc1)c1cccnc1Cl | inactive | 
COP(=S)(OC)SCn1nnc2ccccc2c1=O | inactive | 
COP(=S)(OC)Oc1ccc([N+](=O)[O-])c(C)c1 | inactive | 
CC(C)(C)C(=O)C(Oc1ccc(Cl)cc1)n1cncn1 (centres undefined) | inactive | 
CCSC(=O)N1CCCCCC1 | inactive | 
Cc1c(COC(=O)[C@@H]2[C@H](/C=C(\Cl)C(F)(F)F)C2(C)C)cccc1-c1ccccc1 |  | 2.29 µM (active) and 1.75 µM (active)
O=C1C2CC=CCC2C(=O)N1SC(Cl)(Cl)Cl (centres undefined) | inactive | 
CCNC(=O)NC(=O)C(C#N)=NOC | inactive | 
CC1(C)C(C=C(Cl)Cl)C1C(=O)OC(C#N)c1cccc(Oc2ccccc2)c1 (centres undefined) | inactive | 
CCOC(=O)C(C)OC(=O)c1cc(Oc2ccc(C(F)(F)F)cc2Cl)ccc1[N+](=O)[O-] (centres undefined) | inactive | 
CS(=O)(=O)c1ccc(C(=O)C2C(=O)CCCC2=O)c([N+](=O)[O-])c1 | inactive | 
CNC(=O)Oc1cccc2ccccc12 | inactive | 
CS(=O)(=O)c1cc(C(F)(F)F)ccc1C(=O)c1cnoc1C1CC1 | inactive | 
N#CN=C1SCCN1Cc1ccc(Cl)nc1 | inactive | 
COP(=O)(OC)O/C(C)=C/C(=O)N(C)C | inactive | 
CC(C)=CC1C(C(=O)OCc2coc(Cc3ccccc3)c2)C1(C)C (centres undefined) | inactive | 
COC(=O)N(C(=O)N1CO[C@@]2(C(=O)OC)Cc3cc(Cl)ccc3C2=N1)c1ccc(OC(F)(F)F)cc1 | inactive | 
CCCN(CC)CC1COC2(CCC(C(C)(C)C)CC2)O1 (centres undefined) |  | 157 nM (active)
C=C(C)CN(CC)c1c([N+](=O)[O-])cc(C(F)(F)F)cc1[N+](=O)[O-] | inactive | 
CCOP(=O)(OCC)Oc1nc(Cl)c(Cl)cc1Cl | inactive | 
CO/N=C(/C1=NOCCO1)c1ccccc1Oc1ncnc(Oc2ccccc2Cl)c1F |  | 1.23 µM (active) and 858 nM (active)
